# Source: PubChem BioAssay (National Center for Advancing Translational Sciences (NCATS))
# Compounds with a hit are over-represented: about 12% of the library has one in this group of screens.
# FMDV inh – High Throughput Screening for Foot and Mouth Disease Virus Antivirals; FMDV antiviral cell-based qHTS; Potency, µM (top dose mostly 57.9 µM), for inactives: at the top dose activity change, negative = inhibition, actives largely listed as inhibitors; actives 1.2% (n = 410,000); AID 1159524, 2015; calls by dose curve; tested in HEK293T cells; also: read-out not given here; potency is read from the fitted curve at half-maximal effect; % is scaled to controls: 0 for no effect and ±100 for the full control effect; nearly all actives have a fitted effect of over 45% in size
# Sm TGR inh – qHTS Assay for the Inhibitors of Schistosoma Mansoni Peroxiredoxins | Schistosoma mansoni thioredoxin glutathione reductase (TGR), Q962Y6 | purified TGR, DTNB reduction, TNB absorbance 405 nm | Potency, µM (top dose mostly 114 µM), for inactives: at the highest dose activity change, negative = inhibition, usual class: inhibitors | actives 3% (n = 360,000) | AID 485364, 2010; active = well fitted inhibition curve with a large enough effect; inconclusive = small, poorly fitted or top-dose-only effect; inactive = no such curve, though single readings can be large or run the other way; also: potency is read from the fitted curve at half-maximal effect; % is scaled to controls: 0 for no effect and ±100 for the full control effect; nearly all actives have a fitted effect of over 60% in size
#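 TGR 20 nM + NADPH 100 uM (dispensed conc.), cpd preinc 15 min RT; start with NADPH (500 uM addition) then DTNB (15 mM addition). Kinetic TNB absorbance, 405 nm filter. Four-parameter Hill fit across titration.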
# Shiga inhibitor – A qHTS for Small Molecule Inhibitors of Shiga Toxin; inhibition, % at 38.7 µM; actives 9.2% (n = 290,000); Vero cells, Shiga toxin protein synthesis inhibition reporter; in the data active = inhibition mostly above about 28%, no sharp cut-off; inactive = mostly below about 43%; also: 0% is about no effect
# CHX counter – Cycloheximide Counterscreen for Small Molecule Inhibitors of Shiga Toxin. actives 12% (n = 300,000). AID 2314, 2010. max response, %. cell reporter, cycloheximide protein synthesis inhibition counterscreen; in the data active = max response mostly above about 13%, no sharp cut-off; inactive = mostly below about 14%; also: read at 38.3 µM for the half of the compounds with a filed dose; 0% is about no effect
# * marks the source's active call; other numbers are inactive results; ? = inconclusive; · = no result shown.
SMILES,FMDV inh,Sm TGR inh,Shiga inhibitor,CHX counter
Cc1cc(C)cc(N2C(=O)CN(Cc3sccc3C)C2=S)c1,-11.0%,-5.6%,2.3,-2.6
O=C(c1cc(-c2ccco2)on1)N1CCN(c2ccccc2)CC1,-12.6%,-35.5%,17.4,4.7
Cc1cc(NS(=O)(=O)c2ccccc2)cc(Cl)c1O,19.0%,?,23.3,12.4
COc1ccc(CCNC(=O)C2(c3cccs3)CCOCC2)cc1OC,0.0%,10.8%,·,·
Cc1nn(C)c(C(=O)NC(=S)Nc2ccc([N+](=O)[O-])cc2)c1Cl,-19.8%,-10.1%,-2.2,1.9
Cc1c(/C(O)=C2\C(=O)C(=O)N(CCN(C)C)C2c2ccco2)cnn1-c1ccccc1 (stereo not given),7.5%,?,67.3*,30.2*
Cc1ccc(NC(=O)c2cc(-n3cnnc3)ccc2Cl)cc1,14.6%,-2.6%,-0.9,-1.9
CN1c2ccccc2C(C)(C)C12C=Nc1c(ccc3ccccc13)O2 (stereo not given),2.6%,20µM*,99.4*,27.1*
CC(=O)c1sc(NC(=O)c2ccc(C(C)(C)C)cc2)nc1C,?,-1.3%,158.2*,67.2*
CCCCN(C)C(=S)Nc1ccc(Oc2ccccc2)cc1,15.0%,-1.9%,12.1,21.8*
COCCC(=O)N1CCc2c([nH]c3ccccc23)C1C(C)(C)C (stereo not given),-9.4%,6.9%,41.3,10.9
CCN1CCc2c(sc(NC(=S)NC(=O)c3ccccc3)c2C#N)C1,43.5%,?,29.0,22.2
COC(=O)Nc1ccc(OCc2ccccc2)cc1,59.8%,8.4%,72.1*,60.3*
CCC(Sc1nc2c(sc3ccccc32)c(=O)n1CCc1ccc(OC)c(OC)c1)C(=O)N(CC)CC (stereo not given),-6.4%,-1.3%,·,·
Cn1c(NC(=O)CCC2CCCCC2)cc(=O)n(C)c1=O,48.0%,-20.9%,113.2*,71.3*
O=C(NNC(=O)c1ccccc1O)c1ccco1,18.2%,0.5%,96.9*,26.7*
Cc1cc(NC(=NC2CC2)c2ccccc2)n(-c2ccccc2)n1,-8.7%,3.1%,-7.0,-3.7
CCOC(=O)Cc1csc(NC(=O)c2ccc(Br)s2)n1,·,0.0%,61.5*,32.0*
O=C(CCOc1ccccc1)Nc1ccccc1,27.5%,4.0%,40.9,27.2*
CCc1ccc(CNc2ccc3c(c2)ncn3C(C)(C)C)cc1,0.0%,-0.9%,93.6*,39.5*
Cc1c(C(=O)NCCCN2CCCC2=O)oc2c(Cl)cccc12,-5.9%,4.3%,·,·
CS(=O)(=O)CCC(C(=O)Nc1ccc2c(c1)OCO2)N1Cc2ccccc2C1=O (stereo not given),29.2%,-34.4%,23.1,20.1*
CCCc1cc(C(=O)NNC(=S)NCc2ccccc2)cs1,0.6%,13.6%,10.3,-2.8
COc1cc(Cl)c(NC(=O)CN(C)S(=O)(=O)c2ccc3c(c2)CCCC(=O)N3)c(OC)c1,?,2.9%,·,·
NC(N)=NCCC[C@H](NC(=O)c1ccccc1)C(=O)Nc1ccc([N+](=O)[O-])cc1,·,·,-6.1,-7.5
SMILES,FMDV inh,Sm TGR inh,Shiga inhibitor,CHX counter
Nc1c(-c2ccccc2)n[nH]c1-c1ccccc1,88.0%,0.4%,78.3*,31.2*
Cc1cccc(-c2cc3nc(C)cc(NCCCN(C)C)n3n2)c1,9.8%,3.4%,-11.7,-2.1
Cc1nc(C/C(=N\N)c2ccc(O)cc2O)cs1,-2.2%,2.8%,63.9,24.5*
Cc1ccc2nc(N3CCN(C(=O)C4CC4)CC3)sc2c1,30.1%,-1.5%,·,·
CC(/C=C1\SC(=Nc2cccnc2)NC1=O)=C\c1ccccc1,-7.8%,-2.9%,6.4,-1.0
N#Cc1c(NC2CCCCC2)nc(-c2ccco2)c2c1CCCC2,0.0%,35.5µM*,-5.2,-6.7
COc1ccc(-c2cn3c(C)c(C(=O)NC(C)(C)C)sc3n2)cc1,-26.7%,-1.3%,40.5*,30.2*
CC(=O)Nc1cccc(NC(=O)CSc2ccc(-c3cccnc3)nn2)c1,-0.4%,6.5%,-3.9,6.3
Cn1c(=O)oc2cc(S(=O)(=O)N3CCCC(C(=O)Nc4ccc(Br)cc4F)C3)ccc21 (stereo not given),-13.1%,-5.9%,·,·
NS(=O)(=O)c1ccc(CCNC(=O)c2ccc3nc(CCc4ccccc4)oc3c2)cc1,10.2%,1.1%,·,·
CC(C)(C)c1ccc(COC(=O)Nc2ccc(F)cc2)cc1,11.6%,-4.7%,35.2*,19.2*
O=C(N/N=C/c1ccncc1)c1ccncc1,-9.4%,·,·,·
Cc1cc(=O)oc2cc(OCC(=O)NC3CCCC3)ccc12,-5.9%,-1.4%,-3.7,-3.1
O=C(Nc1ccc(Cc2ccc(NC(=O)N3CCOCC3)cc2)cc1)N1CCOCC1,6.9%,2.1%,6.9,-1.8
O=C(COc1ccc2ccccc2c1Br)Nc1ccncc1,-19.3%,-10.3%,74.2*,27.8*
CCSc1ncc(Cl)c(C(=O)N2CCN(c3ccccc3OC)CC2)n1,-17.8%,-4.5%,·,·
COc1ccc(-c2noc(CN(C(=O)c3ccc(C)cc3C)C(C)C)n2)cc1,-24.9%,6.0%,·,·
Cc1ccc(S(=O)(=O)/N=c2\scc(C)n2C)cc1,21.2%,-10.9%,·,·
O=C(Nc1ccccc1)Nc1ccccc1,63.5%,·,92.9*,48.1*
CN(C)c1ccc(NC(=O)CCn2c(=S)oc3ccccc32)cc1,58.0%,-8.5%,94.9*,54.7*
NCC(O)COc1cccc2ccccc12 (stereo not given),-6.3%,·,·,·
CC(=O)c1ccccc1NC(=O)CCNC(=O)c1ccco1,5.7%,-24.6%,27.2,18.5*
COc1ccc(C(=O)Cn2cnc3ccccc3c2=O)cc1,32.6%,2.2%,88.6*,40.9*
CCOC(=O)c1noc2nc(C)n(CC(=O)Nc3cccc(OC)c3)c(=O)c12,-7.9%,3.9%,·,·
CCOc1ccc(NC(=O)Cn2cc(C(=O)c3ccc(CC)cc3)c(=O)c3cc4c(cc32)OCO4)cc1,-16.5%,-5.9%,·,·
SMILES,FMDV inh,Sm TGR inh,Shiga inhibitor,CHX counter
S=C(Nc1ccc(Cl)cc1)Nc1cccc2cnccc12,-5.8%,0.0%,18.6,17.6
CCn1cc(/C=N\NC(=O)c2csc3ccccc23)c(C)n1,43.8%,-2.6%,82.3,44.4*
CCOC(=O)C1=C(COC(=O)/C=C/c2ccccc2)NC(=O)NC1C (stereo not given),-10.6%,-14.3%,·,·
O=C(CCn1c(=O)oc2ccccc21)N(Cc1ccccc1)c1ccccc1,-21.3%,-9.6%,6.8,0.8
Cc1ccc(CNC(=O)c2ccc3c(c2)nc2n3CCCC2)cc1,61.5%,4.0%,·,·
CCCCCCCCCCN1CCOCCOCCN(CCCCCCCCCC)CCOCCOCC1,·,·,-1.6,-2.4
COc1ccc(/C=N/NC(=O)c2ccoc2C)cc1COc1c(C)cccc1C,10µM*,4.0%,117.4*,32.8*
CC12CN3CCN(CC(C3)/C1=N\NC(=O)Nc1cccc(Cl)c1)C2,14.4%,0.9%,50.1,26.3*
COc1ccc(-n2c(-c3ccc(Br)cc3)c[n+]3c2CCc2ccccc2-3)cc1,?,1.7%,1.4,13.6*
